This note sets out measurements from PubChem BioAssay (EPA / NIEHS).

The structures appear in SMILES notation. Inconclusive results are not listed. The source made the active and inactive calls. Rule for the calls: active = hit-call score of the fitted dose curve at least 0.9, where 1 is the maximum; inconclusive = response in the unintended direction; inactive = score below 0.9.

For the assay, the target named is Nuclear receptor subfamily 4 group A member 2 (Homo sapiens) (UniProt P43354). Description: ATG_NURR1_TRANS: Attagene TRANS-FACTORIAL HepG2 Assay for human Nuclear Receptor Related Protein 1 (NURR1) (AID 2282985). As to conditions: HepG2 Attagene TRANS reporter, mRNA readout. Here is the method: ATG_TRANS is a cell-based, multiplexed-readout assay that uses HepG2, a human liver cell line, with measurements taken at 24 hours after chemical dosing in a 24-well plate.ATG_NURR1_TRANS is one of 30 assay component(s) measured or calculated from the ATG_TRANS assay. It is designed to make measurements of mRNA induction, a form of inducible reporter, as detected with fluorescence intensity signals by Reverse transcription polymerase chain reaction (RT-PCR) and Capillary electrophoresis technology.Data from the assay component ATG_NURR1_TRANS was analyzed into 1 assay endpoint. This assay endpoint, ATG_NURR1_TRANS, was analyzed in the positive analysis fitting direction relative to DMSO as the negative control and baseline of activity. Using a type of inducible reporter, measures of mRNA for gain-of-signal activity can be used to understand the reporter gene at the transcription factor-level as they relate to the gene NR4A2. Furthermore, this assay endpoint can be referred to as a primary readout, because this assay has produced multiple assay endpoints where this one serves a reporter gene function. To generalize the intended target to other relatable targets, this assay endpoint is annotated to the nuclear receptor intended target family, where the subfamily is orphan.
Sequence of Nuclear receptor subfamily 4 group A member 2 (Homo sapiens) (P43354 whole entry, looked up): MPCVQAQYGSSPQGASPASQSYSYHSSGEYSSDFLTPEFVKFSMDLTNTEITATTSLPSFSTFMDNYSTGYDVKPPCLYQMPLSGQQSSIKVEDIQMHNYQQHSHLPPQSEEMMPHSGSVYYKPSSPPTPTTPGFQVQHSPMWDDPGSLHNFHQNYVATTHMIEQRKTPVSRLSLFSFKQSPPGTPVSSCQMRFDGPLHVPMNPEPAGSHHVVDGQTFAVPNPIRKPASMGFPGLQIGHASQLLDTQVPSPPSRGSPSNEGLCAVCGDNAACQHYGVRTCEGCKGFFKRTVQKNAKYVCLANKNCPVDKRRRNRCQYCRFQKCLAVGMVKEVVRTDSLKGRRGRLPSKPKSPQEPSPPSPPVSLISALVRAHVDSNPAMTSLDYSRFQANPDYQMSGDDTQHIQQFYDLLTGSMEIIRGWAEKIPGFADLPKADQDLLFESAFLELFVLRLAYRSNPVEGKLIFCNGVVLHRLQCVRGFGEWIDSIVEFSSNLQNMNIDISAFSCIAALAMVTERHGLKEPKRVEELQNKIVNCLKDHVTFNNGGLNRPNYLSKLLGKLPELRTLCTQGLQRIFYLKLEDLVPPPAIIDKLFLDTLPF
Human liver HepG2 cells are transiently transfected with multiple reporter transcription units (MRTUs) in 6-well plates using FuGene 6 reagent (Roche; 3 ml FuGene/1 mg DNA). The MRTU constructs are regulated by a cis-regulating element (promoter). […] A major difference between the CIS and TRANS system is that in CIS activities of endogenous TFs are measured, whereas the TRANS assay evaluates changes in activities of exogenous, chimeric NR-Gal4 proteins. […] At the end of 24 hour incubation, total RNA was isolated using TriZol reagent (Invitrogen). The isolated RNA is then reverse-transcribed using oligo(dT) primer and Mo-MLV reverse transcriptase (Invitrogen) with DNAse I (Ambion) treatment for 30 min. The one-tenth of the produced cDNA was amplified by PCR using Taq DNA polymerase (Invitrogen) and two reporter sequence-specific primers. The PCR products were fluorescently labeled by primer extension with 6-arboxyfluorescein (6-FAM) 5'-labeled reporter sequence-specific primer (2 min at 95 C, 20 s at 68 C and 10 min at 72 C) and these products were digested with 5U of HpaI (New England Biolabs) for 2h at 37 C. The fragments were purified using Qiaquick PCR columns (Qiagen), analyzed on an ABI 3130xL genetic analyzer (Applied Biosystems) with peak positions identified by using a set of X-rhodamine (ROX)-labeled MapMarker1000 molecular weight standards (BioVentures). The raw capillary electrophoresis data was processed using Attagraph software (Attagene).
`COc1ccc(COC(C)=O)cc1`: the compound was called inactive.
`CC(C)CCCCCCCCCCCCCCC(=O)O`: the compound was classed as inactive.
Still for that read-out and setting: the same measure for `[Cl][Au]([Cl])[Cl]`: “inactive”; for `CC(C)Nc1nc(N)nc(Cl)n1`: “inactive”; for `CC1CCC(C(C)C)C(O)C1` (stereo not given): “inactive”.
Regarding `CCOC(=O)COC(=O)c1cc(Oc2ccc(C(F)(F)F)cc2Cl)ccc1[N+](=O)[O-]`, the compound was called inactive.
Same read-out and setting: the same measure for `O=P(O)(O)O`: “inactive”; for `C[Si]1(C)O[Si](C)(C)O[Si](C)(C)O1`: “inactive”; for `Cc1ccc(-c2ccccc2)cc1`: “inactive”.
Same read-out and setting: the same measure for `CCC(Cl)C(Cl)C(Cl)CC(Cl)C(Cl)C(C)Cl` (stereo not given): “inactive”; for `CCc1ccc(O)c(OC)c1`: “inactive”.
Regarding `CCOc1ccc(NC(=O)CC(C)O)cc1` (stereo not given), the compound was called inactive.
Turning to `CC(C)(C)CC(C)(C)c1ccc(OCCOCC[N+](C)(C)Cc2ccccc2)cc1`, the result was inactive.
On to `CCc1ccc(O)cc1`, for which the result was inactive.
Same read-out and setting: the same measure for `O=C(c1ccccc1)C(O)c1ccccc1` (stereo not given): “inactive”.
The same measure, in the same setting: the same measure for `ClC(c1ccccc1)(c1ccccc1)c1ccccc1`: “inactive”; for `O=C(Nc1ccc2c(O)c(N=Nc3ccc(N=Nc4ccc(S(=O)(=O)O)cc4)cc3)c(S(=O)(=O)O)cc2c1)c1ccccc1`: “inactive”.
On the same count and under the same terms, as for `COc1cccc(OC)c1O`, the entry is “inactive”.
Turning to `CC(C)=CCCC(C)CCOC=O` (stereo not given), the compound was called inactive.
Take `Nc1ccc(N)c2c1C(=O)c1ccccc1C2=O`: the result was inactive.
Consider `Nc1ccc(Cl)c([N+](=O)[O-])c1`, for which the call was inactive.
Turning to `CCCCC1(COC(=O)CCC(=O)O)C(=O)N(c2ccccc2)N(c2ccccc2)C1=O`, the result was inactive.
In the case of `c1ccc2cc(Nc3ccc(Nc4ccc5ccccc5c4)cc3)ccc2c1`, the result was inactive.
For `CCCCCc1ccco1`, the outcome was inactive.
Same read-out and setting: the same measure for `O=C1OC(=O)c2c(Br)c(Br)c(Br)c(Br)c21`: “inactive”; for `Cc1cccc(Nc2ccccc2)c1`: “inactive”; for `C/C=C(\C)C(=O)OCCc1ccccc1`: “inactive”.
In general, AC50 refers to the concentration giving half of the maximal activity seen. As to `O=C1CCCC=CCCCCCCCCCC1`, the AC50 is 26.5 µM (active).
With `CCCCCCCC(=O)OCCCCCC`, the call was inactive.
Turning to `CC=Cc1ccc(OCC)c(O)c1`, the compound was called inactive.
Regarding `CCOC(=O)c1ccc(N)cc1`, the compound was called inactive.
With `O=C(O)c1ccc(O)cc1`, the result was inactive.
Turning to `Oc1c(Cl)cc(Cl)c(Cl)c1Cc1c(O)c(Cl)cc(Cl)c1Cl`, the AC50 is 11.1 µM (active).
Still for that read-out and setting: the same measure for `C=Cc1ccncc1`: 100 µM (active).
For the compound `Nc1c(S(=O)(=O)O)cc(Br)c2c1C(=O)c1ccccc1C2=O`, the compound was classed as inactive.
In the case of `CCCCCCCC/C=C\CCCCCCCC(=O)OCC`, the result was inactive.
Turning to `OCC#CCO`, the call was inactive.
In the case of `CC=Cc1ccc(OC)c(OC)c1`, the call was inactive.
For `IC(I)I`, the result was inactive.
Same read-out and setting: as for `CC1C2CC(CC2C2CCCC(O)C2)C1(C)C` (stereo not given), the entry is “inactive”.
